Screening results from PubChem.
A selection: hits, their analogues and other compounds. The true share with any hit is near 2%.
NOD2 RIPK2 PPI – NOD2-RIPK2 binding disruptors in cells, primary screen, fluorescence, CHO cells, BLA complementation; hit rate 0.38% among 360,000; inhibition, % at 4.98 µM; AID 624267, 2012; CCF4 ratio; in the data active = inhibition above about 21%
ABHD5-PLIN5 inh – ABHD5-PLIN5 interaction inhibitors, primary screen, cell lysate, split luciferase complementation, luminescence | Perilipin-5 (Homo sapiens) + 1-acylglycerol-3-phosphate O-acyltransferase ABHD5 (Homo … | Split G. princeps luciferase complementation, 4 h | inhibition, % at 4 µM | hit rate 0.78% among 360,000 | AID 602281, 2012;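 active = inhibition above the mean inhibition across every tested compound plus 3 SD, cut at about 22% in these data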
Target sequence (Q00G26 whole entry, looked up): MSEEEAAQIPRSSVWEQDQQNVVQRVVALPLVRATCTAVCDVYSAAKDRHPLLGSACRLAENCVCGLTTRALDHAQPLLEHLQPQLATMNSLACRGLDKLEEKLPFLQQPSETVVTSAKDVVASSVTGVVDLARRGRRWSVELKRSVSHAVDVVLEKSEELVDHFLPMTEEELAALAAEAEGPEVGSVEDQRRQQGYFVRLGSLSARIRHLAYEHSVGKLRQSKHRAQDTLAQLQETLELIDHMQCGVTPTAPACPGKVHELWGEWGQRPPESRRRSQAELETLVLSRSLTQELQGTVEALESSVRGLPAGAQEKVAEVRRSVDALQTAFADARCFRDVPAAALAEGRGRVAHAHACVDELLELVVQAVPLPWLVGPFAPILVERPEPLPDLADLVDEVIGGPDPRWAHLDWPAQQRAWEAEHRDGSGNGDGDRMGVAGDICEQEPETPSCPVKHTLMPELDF
Target sequence (Q8WTS1 whole entry, looked up): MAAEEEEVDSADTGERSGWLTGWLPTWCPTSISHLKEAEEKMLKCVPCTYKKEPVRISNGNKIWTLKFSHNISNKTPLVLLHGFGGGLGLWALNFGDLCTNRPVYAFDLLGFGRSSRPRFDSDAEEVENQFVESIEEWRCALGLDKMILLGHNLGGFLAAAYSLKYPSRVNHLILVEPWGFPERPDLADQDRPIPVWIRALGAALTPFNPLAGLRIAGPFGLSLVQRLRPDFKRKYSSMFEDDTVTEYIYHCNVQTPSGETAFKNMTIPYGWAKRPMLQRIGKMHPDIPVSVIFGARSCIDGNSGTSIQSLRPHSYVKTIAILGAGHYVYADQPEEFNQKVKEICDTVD
Granule exo inh – LAMP-1 surface exposure blockers, TALL-104 cells – cell-based, flow cytometry, MLPCN library, primary screen. inhibition, % at 10 µM. TALL-104 LAMP-1 surface exposure; cells stimulated with thapsigargin and PMA. AID 651702, 2012. hit rate 0.66% among 360,000;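 active = inhibition above about 55%, limit read from the data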
TLR4-MyD88 BLA – inhibitors of TLR4-MyD88 association in cells, primary screen, cell-based, HeLa CL3-4, BLA complementation, FRET ratio | Toll-like receptor 4 (Homo sapiens) + Myeloid differentiation primary response protein … | HeLa CL3-4 TLR4/MyD88 BLA complementation | inhibition, % at 8.4 µM | hit rate 0.18% among 200,000 | AID 861, 2007; in the data active = inhibition above about 25%
TLR9-MyD88 block – inhibitors of TLR9-MyD88 association in cells, primary screen, cell-based, CHO, BLA complementation, fluorescence; Toll-like receptor 9 (Homo sapiens) + Myeloid differentiation primary response protein …; CCF4 FRET ratio; inhibition, % at 4.98 µM; hit rate 0.21% among 340,000;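 active = inhibition above the mean over all tested compounds plus 3 SD, cut at about 21% in these data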
Beta2AR agonist – beta2AR agonists driving receptor internalization, primary screen, cell-based, FAP fluorogen, flow cytometry. hit rate 0.43% among 340,000. response, % (concentration not given with the values). Beta-2 adrenergic receptor (Homo sapiens), P07550. Am2.2-beta2AR cells. AID 504454, 2011;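 active = response above a set limit, near 3 SD of response in nonfluorescent compounds, cut at about 42% in these data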
Numbers stand for hits; . = inactive; / = no result shown.

SMILES | NOD2 RIPK2 PPI | ABHD5-PLIN5 inh | Granule exo inh | TLR4-MyD88 BLA | TLR9-MyD88 block | Beta2AR agonist
O=C(/C=C/c1cn(-c2ccccc2)nc1-c1cccnc1)c1ccco1 | . | . | . | . | . | 81
O=C1NC(Cc2ccccc2)C(=O)N1Cc1ccccc1 (configuration not stated) | . | . | . | / | . | .
CCCSc1nnc(CNS(=O)(=O)c2ccc(C)cc2)n1C | . | 22 | . | / | . | .
Cc1cccc(/C=N/NC(=O)c2cc(-c3cccnc3)nc3c2c(C)nn3-c2ccccc2)c1 | . | . | . | . | . | 103
O=C(CCNc1ccc(Cc2ccncc2)cc1)c1ccc([N+](=O)[O-])cc1 | . | . | 90 | . | . | .
Cc1oc(-c2ccc(Cl)cc2)cc1C(=O)NC1CCN(Cc2ccccc2)CC1 | . | . | 80 | / | / | .
COCCN1C(=O)COc2ccccc2C1C(=O)NC1CCCC1 (configuration not stated) | . | . | . | / | / | /
O=C(N/N=C/c1cn(-c2ccccc2)nc1-c1cc2ccccc2o1)c1cccnc1 | . | . | 75 | . | . | .
O=C(NC1=NCCS1)c1ccc(N2CCCC2=O)cc1 | . | . | . | . | . | 48
Cc1ccc2nc(-c3ccc(NC(=S)NCC(C)(C)CN(C)C)cc3)sc2c1 | . | . | 56 | / | . | .
CC(OC(=O)Cc1ccc(Br)cc1)C(=O)NC1CCCC1 (configuration not stated) | . | . | . | / | . | .
Cc1ccccc1S(=O)(=O)NC(=O)C1(C)CCN1C(=O)Cc1cccs1 (configuration not stated) | . | . | . | / | / | /
COc1ccc(OC)c(S(=O)(=O)Nc2cccc3c(O)cccc23)c1 | . | . | . | / | / | .
COc1ccc(/C=C/C(=O)c2ccc3c(c2)OCO3)cc1OC | . | . | . | / | . | .
CC(C)c1ccc(S(=O)(=O)/N=C2/C=C(Sc3ncn[nH]3)C(=O)c3ccccc32)cc1 | . | . | 98 | . | . | .
CCOc1ccc(/C=C2\CCC(C3CCCC3)C2=O)cc1OC (configuration not stated) | . | . | . | / | . | .
CC(=O)Nc1cccc(Nc2cnccn2)c1 | . | . | . | / | / | /
Cc1ccc(S(=O)(=O)/N=C2/C=C(Sc3ncn[nH]3)C(=O)c3ccccc32)cc1 | . | 40 | 108 | . | . | 85
Cc1ccc(S(=O)(=O)/N=C2/C=C(Sc3ncn[nH]3)C(=O)c3ccccc32)c(C)c1 | / | / | / | . | / | /
O=[N+]([O-])c1cc([N+](=O)[O-])c(Oc2c(F)cccc2F)cc1NN1CCCCC1 | . | . | 77.8 | / | . | .
O=C(C[C@@H]1CC[C@@H](NC(=O)Nc2cccc(F)c2)[C@@H](CO)O1)NCC1CCCCC1 | . | . | . | / | / | /
Cc1cccc(Oc2nc3ccccn3c(=O)c2/C=C(\C#N)C(=O)NC2CCS(=O)(=O)C2)c1C (configuration not stated) | . | . | 67.7 | / | . | .
CCCCn1nnnc1C(c1ccccc1)N1CCN(c2ccc(C)cc2)CC1 (configuration not stated) | . | . | . | / | / | /
Cc1cccc(S(=O)(=O)NC(=O)C2(C)CCN2C(=O)c2c(C)noc2C)c1 (configuration not stated) | . | . | . | / | / | /
Cc1ccc(F)c(S(=O)(=O)NC(=O)C2(C)CCN2C(=O)Cc2cccc3ccccc23)c1 (configuration not stated) | . | . | . | / | / | /
SMILES | NOD2 RIPK2 PPI | ABHD5-PLIN5 inh | Granule exo inh | TLR4-MyD88 BLA | TLR9-MyD88 block | Beta2AR agonist
N#C/C(=C\c1ccccc1)C(=O)NC1CC1 | . | . | . | / | . | .
CCOC(=O)N1CCN(C(=O)C[C@@H]2C[C@@]3(C(=O)OCC)CCC=C3N(Cc3cccc4ccccc34)C2=O)CC1 | . | . | . | / | / | /
C[C@@H]1CN([C@H](C)CO)C(=O)CCCn2cc(nn2)CO[C@H]1CN(C)C(=O)Nc1ccc2c(c1)OCO2 | . | . | . | / | . | /
CCOc1ccc(-c2nn(-c3ccccc3)cc2/C=C2\SC(N)=NC2=O)cc1C | . | . | . | . | . | 58.6
Cc1cc(C(=O)Nc2c(F)cc(F)cc2Br)c(C)o1 | . | 23.0 | . | . | . | .
O=C(Nc1ccn(CCCNCC2CCCO2)c(=O)n1)OCc1ccccc1 (configuration not stated) | . | . | . | / | . | .
Cc1cccn2c(=O)c(/C=C(\C#N)C(=O)NC3CCS(=O)(=O)C3)c(N3CCC(C)CC3)nc12 (configuration not stated) | . | . | . | . | . | .
CN(C)CCCN(C(=O)c1cc2cc([N+](=O)[O-])ccc2s1)c1nc2cc3c(cc2s1)OCCO3 | . | . | 76 | / | . | .
CCc1ccc(C(O)c2ncc(-c3ccccc3OC)[nH]2)cc1 (configuration not stated) | . | . | . | / | / | /
COC(=O)c1ccc(COc2ccc(/C=C(\C#N)c3nc4ccccc4[nH]3)cc2OC)o1 | . | . | . | . | . | 43
COc1cccc(CN2CCN(Cc3cc(OC)c(OC)c(OC)c3)CC2)c1OC | . | . | . | / | . | .
COc1ccc(OC)c(C2=Nn3c(nnc3-c3ccncc3)SC2)c1 | . | . | 64.3 | / | . | .
Cc1nn(-c2ccccc2)c(Cl)c1/C=N/NC(=O)c1cccnc1 | . | . | . | . | . | 50
COc1ccc2c(c1OC)C(=O)OC2Nc1nc(-c2cc3ccccc3oc2=O)cs1 (configuration not stated) | . | . | 79 | . | . | .
C=C(C(=O)c1ccccc1)C(c1ccccc1)C(C)C(=O)c1ccccc1 (configuration not stated) | . | . | . | . | . | .
Cc1cccn2c(=O)c(/C=C(\C#N)C(=O)NC3CCS(=O)(=O)C3)c(Oc3ccc(F)cc3)nc12 (configuration not stated) | . | . | 74.5 | / | . | .
COc1ccc(C(=O)c2[nH]c(N)c(C(=O)NCCc3c[nH]c4ccccc34)c2-c2ccc(Cl)c(F)c2)cc1 | . | . | . | / | / | /
O=C(NCCCN1CCN(Cc2ccccc2Cl)CC1)Nc1ccccc1 | . | . | . | . | . | .
COC1=C(Br)C(=O)c2ncccc2C1=O | . | . | 107 | / | . | .
COc1ccc(-c2cc3ccccc3oc2=O)cc1NC(=S)NC(=O)c1ccc2c(c1)OCCO2 | . | . | . | . | . | 42.5
CN(C)c1ccc(NC(=O)C[n+]2ccccc2)cc1 | . | . | 56 | / | . | .
COc1cc2c(O)c3c(c(-c4ccc5c(c4)OCO5)c2cc1OC)C(=O)OC3 | . | . | . | . | . | 45
COc1ccc(CNC(=O)CCC(=O)N2CCN(S(=O)(=O)c3cc([N+](=O)[O-])ccc3C)CC2)cc1 | . | . | . | / | . | .
CC(=O)Nc1ccc(S(=O)(=O)Nc2nc3ccccc3nc2Nc2ccc(N)cc2)cc1 | . | . | . | / | . | .
